Assay outcomes from PubChem BioAssay.
Most compounds without a hit are left out; they make up all but 7.6% or so of the library.
hERG WT inh: qHTS for Inhibitors of KCHN2 3.1: Wildtype qHTS; Voltage-gated inwardly rectifying potassium channel KCNH2 (Homo sapiens), Q12809; U2OS, BacMam KCNH2, thallium flux FluxOr; active compounds read low; activity change, % at 1.84 µM; 340,000 compounds, 0.37% hits; AID 720551, 2013;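 active = maximum activity change below -70%; inconclusive = maximum activity change between -70% and -50%; inactive = maximum activity change above -50%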; also: % is scaled to controls: 0 for no effect and ±100 for the full control effect
Target sequence (Q12809 whole entry, looked up): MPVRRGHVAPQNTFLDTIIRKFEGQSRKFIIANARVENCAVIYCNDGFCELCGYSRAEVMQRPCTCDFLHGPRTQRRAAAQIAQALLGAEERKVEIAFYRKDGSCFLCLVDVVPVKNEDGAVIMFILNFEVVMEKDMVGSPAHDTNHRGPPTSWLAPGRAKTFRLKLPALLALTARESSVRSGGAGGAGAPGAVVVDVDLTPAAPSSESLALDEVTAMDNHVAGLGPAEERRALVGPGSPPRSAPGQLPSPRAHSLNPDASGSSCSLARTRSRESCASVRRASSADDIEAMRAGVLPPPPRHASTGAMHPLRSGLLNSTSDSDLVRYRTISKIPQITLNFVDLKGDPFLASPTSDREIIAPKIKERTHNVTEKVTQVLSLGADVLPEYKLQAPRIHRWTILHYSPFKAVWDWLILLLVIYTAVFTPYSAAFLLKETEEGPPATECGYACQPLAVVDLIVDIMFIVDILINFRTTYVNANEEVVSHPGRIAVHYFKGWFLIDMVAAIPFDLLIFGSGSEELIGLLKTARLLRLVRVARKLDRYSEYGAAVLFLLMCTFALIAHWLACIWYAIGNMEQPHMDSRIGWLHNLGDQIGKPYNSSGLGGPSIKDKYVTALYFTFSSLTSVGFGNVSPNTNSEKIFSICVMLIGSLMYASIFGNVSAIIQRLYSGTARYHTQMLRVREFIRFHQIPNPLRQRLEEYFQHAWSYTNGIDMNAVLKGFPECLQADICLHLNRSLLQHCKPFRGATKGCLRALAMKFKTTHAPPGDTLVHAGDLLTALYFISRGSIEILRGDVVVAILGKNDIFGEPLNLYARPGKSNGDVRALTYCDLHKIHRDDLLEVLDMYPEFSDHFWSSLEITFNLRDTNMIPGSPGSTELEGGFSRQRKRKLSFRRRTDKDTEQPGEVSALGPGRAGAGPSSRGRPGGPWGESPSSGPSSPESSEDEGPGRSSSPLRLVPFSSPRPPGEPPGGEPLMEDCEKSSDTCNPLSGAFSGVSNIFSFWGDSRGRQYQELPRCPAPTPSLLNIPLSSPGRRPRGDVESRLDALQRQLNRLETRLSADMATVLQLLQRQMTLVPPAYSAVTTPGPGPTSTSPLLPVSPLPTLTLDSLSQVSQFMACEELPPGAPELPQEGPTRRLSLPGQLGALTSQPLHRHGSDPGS
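U2OS cells transduced with wild-type KCNH2 virus are loaded with FluxOr dye for 45 min, and thallium flux is measured in kinetic reads before and after stimulation buffer. Rate constants are normalized to DMSO controls.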
SW480 rereplic: A quantitative high throughput screen for small molecules that induce DNA re-replication in SW480 colon adenocarcinoma cells; 340,000 compounds, 1.8% hits; SW480 DNA re-replication, Hoechst DNA content imaging, 48 h; Potency, µM (top dose mostly 46.1 µM), inactives show at the highest dose re-replication activation, usual class: activators; also: potency is read from the fitted curve at half-maximal effect; % of control where 0% means no effect; nearly all actives have a fitted effect of over 55% in size
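Per well, 250 cells were exposed to pinned compound for 48 hr. Nuclear DNA was visualised with Hoechst (40 min, 37 C) and total object intensity recorded by fluorescence scanning.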
KB-V1 MDR tox: qHTS assay for MDR1-selective chemotherapeutics: Primary screen using the drug-selected MDR subline cells KB-V1; KB-V1 MDR cells viability, CellTiter-Glo, 72 h; Potency, µM (titrated, usually from 46.1 µM), hits mostly cytotoxic; 400,000 compounds, 3.4% hits; AID 1347076, 2019; also: potency is read from the fitted curve at half-maximal effect; % is scaled to controls: 0 for no effect and ±100 for the full control effect; nearly all actives have a fitted effect of over 60% in size
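Compound-treated KB-V1 multidrug-resistant cells, 72 h, 37 degrees C; viability by CellTiter-Glo. Fitted qHTS curves give the values.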
MCF10A rerep: A quantitative high throughput screen for small molecules that induce DNA re-replication in MCF 10a normal breast cells | MCF 10A DNA re-replication, Hoechst nuclear intensity, 48 h | Potency, µM (doses to about 46.1 µM), without a hit: top-dose activity, positive = re-replication, usual class: activators | 350,000 compounds, 2.9% hits; also: potency is read from the fitted curve at half-maximal effect; % of control where 0% means no effect; nearly all actives have a fitted effect of over 50% in size
KCNH2 3.1 inh: qHTS for Inhibitors of KCHN2 3.1: Mutant qHTS | Potassium voltage-gated channel subfamily H member 2, brain isoform KCNH2 3.1 (human) | activity change, % (tested at about 1.8 µM) | U2OS KCNH2 3.1, thallium flux FluxOr; active compounds read low | 340,000 compounds, 0.95% hits;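 active = maximum activity change below -70%; inconclusive = maximum activity change from -70% to -50%; inactive = maximum activity change above -50%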;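 also: thallium influx rate constant from kinetic fluorescence after stimulation buffer; % is scaled to controls: 0 for no effect and ±100 for the full control effect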
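Kinetic fluorescence (2 min after stimulation buffer) measures Tl+ influx through KCNH2 3.1 expressed by viral transduction in U2OS cells; the rate constant is normalized against DMSO controls serving as positive and negative references.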
KB-3-1 cytotox: qHTS assay for MDR1-selective chemotherapeutics: Primary screen using the parental adenocarcinoma cell KB-3-1; 400,000 compounds, 1.4% hits; KB-3-1 viability, CellTiter-Glo ATP luminescence, 72 h; Potency, µM (series often up to 46.1 µM), actives largely listed as cytotoxic; AID 1347075, 2019; also: potency is read from the fitted curve at half-maximal effect; % is scaled to controls: 0 for no effect and ±100 for the full control effect; nearly all actives have a fitted effect of over 60% in size
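KB-3-1 parental drug-naive adenocarcinoma cells in DMEM/10% FBS, incubated 72 h at 37 C with pin-transferred compounds across a concentration series. Viability by CellTiter-Glo luminescence; concentration-response curves fitted after normalization.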
* = called active by the depositor; ! = a repeat was not active; [ ] = dose if it differs, or a comment. Unless noted, calls follow the shape of the dose curve; as a rule, active = well fitted curve in the direction sought with a large enough effect; inconclusive = small, poorly fitted or top-dose-only effect, or another doubt; inactive = no such curve, though single readings can be large; an effect the other way counts as inactive or inconclusive.

COc1ccc(CNC(=S)N/N=C/c2ccc(O)c(OC)c2)cc1 was read as hERG WT inh -3, SW480 rereplic -7%, KB-V1 MDR tox inactive, MCF10A rerep inconclusive, KCNH2 3.1 inh 1 and KB-3-1 cytotox inactive.
O=C(COC(=O)c1cccnc1Cl)Nc1cc(S(=O)(=O)N2CCCCCC2)ccc1Cl was read as hERG WT inh 42, SW480 rereplic 0%, KB-V1 MDR tox inactive, MCF10A rerep 0%, KCNH2 3.1 inh -11 and KB-3-1 cytotox inactive.
Screening S=C(NCc1ccc(Cl)cc1)NC1CCN(Cc2ccccc2)CC1 returned hERG WT inh 1, SW480 rereplic 16µM*, KB-V1 MDR tox 16µM*, MCF10A rerep inconclusive, KCNH2 3.1 inh -76* and KB-3-1 cytotox inconclusive.
O=C(NCC1CCCO1)c1cc2n(n1)C(C(F)(F)F)CC(c1ccc(Br)cc1)N2 (stereo not drawn) was read as hERG WT inh -23, SW480 rereplic 0%, KB-V1 MDR tox 8.2µM*, MCF10A rerep 8%, KCNH2 3.1 inh -11 and KB-3-1 cytotox inactive.
O=c1c2ccccc2c(-c2cccc(C(F)(F)F)c2)nn1-c1ccccc1 was read as hERG WT inh -8, SW480 rereplic 3%, KB-V1 MDR tox inactive, MCF10A rerep inconclusive, KCNH2 3.1 inh -19 and KB-3-1 cytotox inconclusive.
For CCn1cc(C(=O)N2CCN(c3cccc(Cl)c3)CC2)c2cc(OC)c(OC)cc2c1=O the results were hERG WT inh 2, SW480 rereplic inconclusive, KB-V1 MDR tox 21µM*!, MCF10A rerep inconclusive, KCNH2 3.1 inh 6 and KB-3-1 cytotox inconclusive.
Screening Cc1ccc(S(=O)(=O)NCC2CCC(C(=O)NCCc3ccccc3)CC2)cc1 (stereo not drawn) returned KB-V1 MDR tox inactive and KB-3-1 cytotox inactive.
`CN(C)S(=O)(=O)c1cc(C(=O)OCCn2cnc3c2c(=O)n(C)c(=O)n3C)ccc1Cl` gave hERG WT inh 3, SW480 rereplic 1%, KB-V1 MDR tox inactive, MCF10A rerep 13%, KCNH2 3.1 inh -2 and KB-3-1 cytotox inactive.
For CCOC(=O)C1(CCOc2ccccc2)CCN(Cc2cc(OC)c3c(c2)OCO3)CC1 the results were hERG WT inh -32, SW480 rereplic inconclusive, KB-V1 MDR tox inactive, MCF10A rerep inconclusive, KCNH2 3.1 inh -71* and KB-3-1 cytotox inconclusive.
For CC1(C)SC(=S)N(Cc2ccc3c(c2)OCO3)C1N(O)C(=O)NC1CCCCC1 (stereo not drawn) the results were hERG WT inh -8, SW480 rereplic 6%, KB-V1 MDR tox 15µM*, MCF10A rerep 0%, KCNH2 3.1 inh -7 and KB-3-1 cytotox inconclusive.
`CC1(C)Cc2nc3sc4c(=O)n(CC(=O)NCc5ccco5)cnc4c3cc2CO1` gave hERG WT inh -6, SW480 rereplic 16µM*, KB-V1 MDR tox inactive, MCF10A rerep 9.2µM*, KCNH2 3.1 inh 15 and KB-3-1 cytotox inconclusive.
Cc1ccc(CCNC(=O)c2nc(CS(=O)(=O)c3ccc(Cl)cc3)no2)cc1 was read as hERG WT inh 7, SW480 rereplic 0%, KB-V1 MDR tox inactive, MCF10A rerep 11%, KCNH2 3.1 inh 7 and KB-3-1 cytotox inactive.
`C[C@H](NC(=O)c1cc2cc(Cl)ccc2n1C)C(=O)N[C@@H](C(=O)O)c1ccccc1` gave hERG WT inh 3, SW480 rereplic -2%, KB-V1 MDR tox inactive, MCF10A rerep -2%, KCNH2 3.1 inh 28 and KB-3-1 cytotox inactive.
For Cc1nn(-c2ccccn2)c2c1C(c1ccsc1)C1=C(CCCC1=O)N2 (stereo not drawn) the results were hERG WT inh 1, SW480 rereplic inconclusive, KB-V1 MDR tox 3.7µM*, MCF10A rerep 28%, KCNH2 3.1 inh 23 and KB-3-1 cytotox inconclusive.
Screening CCn1c2ccccc2c2cc(NC(=O)c3cc(OC)cc(OC)c3)ccc21 returned hERG WT inh 2, SW480 rereplic 0.65µM*, KB-V1 MDR tox 2.3µM*, MCF10A rerep 1.5µM*, KCNH2 3.1 inh -25 and KB-3-1 cytotox inconclusive.
